NALP1 inh – NALP1 inflammasome inhibitors in reconstituted yeast, colorimetric, S. cerevisiae, triplicate retest; AID 2071, 2009; inhibition, % at 10 µM; 0.61% of 280,000 active; S. cerevisiae NALP1/ASC/caspase-1 growth, X-gal OD620, 72 h; in the data active = inhibition mostly above about 24%, no sharp cut-off; inactive = mostly below about 32%
sPLA2-III inh – human group III sPLA2 inhibitors, primary screen, biochemical, QFRET, BODIPY PC-A2 liposome substrate; inhibition, % at 12.2 µM; 0.56% of 370,000 active; QFRET BODIPY PC-A2 liposome hydrolysis, fluorescence; Group 3 secretory phospholipase A2 (Homo sapiens), Q9NZ20;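 active = inhibition above mean plus 3 SD of compounds lying within the high and low control bounds, cut at about 19% in these data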
Target sequence (Q9NZ20 whole entry, looked up): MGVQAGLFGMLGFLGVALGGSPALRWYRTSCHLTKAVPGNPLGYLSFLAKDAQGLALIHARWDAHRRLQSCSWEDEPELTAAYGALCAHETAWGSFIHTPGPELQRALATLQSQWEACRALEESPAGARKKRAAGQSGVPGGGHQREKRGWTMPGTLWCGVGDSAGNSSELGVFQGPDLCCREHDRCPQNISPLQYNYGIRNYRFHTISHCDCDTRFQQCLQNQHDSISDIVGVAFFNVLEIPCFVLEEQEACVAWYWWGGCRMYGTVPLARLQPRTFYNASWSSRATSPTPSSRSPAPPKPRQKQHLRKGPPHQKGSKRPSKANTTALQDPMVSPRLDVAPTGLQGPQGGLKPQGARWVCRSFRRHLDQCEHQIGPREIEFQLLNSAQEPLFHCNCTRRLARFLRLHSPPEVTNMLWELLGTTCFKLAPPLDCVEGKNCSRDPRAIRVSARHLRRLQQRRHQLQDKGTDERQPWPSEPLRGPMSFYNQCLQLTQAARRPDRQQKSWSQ
A3A deaminase – APOBEC3A ssDNA deaminase inhibitors, primary screen, selectivity assay for APOBEC3G inhibitor project, biochemical, FAM/TAMRA oligo cleavage fluorescence | inhibition, % at 20 µM | recombinant A3A, FAM/TAMRA ssDNA deamination fluorescence | 0.41% of 330,000 active | DNA dC->dU-editing enzyme APOBEC-3A (Homo sapiens), P31941 | AID 493011, 2011;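 active = at least 40% inhibition at 20 µM here, with at most 30% in a related deaminase screen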
APOBEC3G inh – APOBEC3G DNA deaminase inhibitors, primary screen, biochemical, fluorescence, single-stranded DNA substrate, uHTS; inhibition, % at 20 µM; DNA dC->dU-editing enzyme APOBEC-3G (Homo sapiens), Q9HC16; recombinant A3G, ssDNA deamination FAM/TAMRA fluorescence; 0.28% of 330,000 active;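 active = inhibition of at least 40% at 20 µM, with no more than 30% in the related APOBEC3A deaminase screen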
Fh CTSL1 inh – Fasciola hepatica cathepsin L1 inhibitors, primary screen, counter-screen for PFM18AAP inhibitor project, biochemical, QFRET, fluorogenic peptide substrate. recombinant F. hepatica cathepsin L1, Z-Leu-Arg-MCA fluorescence. 0.49% of 300,000 active. inhibition, % at 5.96 µM. AID 1906, 2009;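 active = inhibition above the mean of all tested compounds plus 3 SD, set per screening campaign, cut at about 17% in these data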
hGIII sPLA2 conf – human group III sPLA2 inhibitors, confirmation, biochemical, QFRET, triplicate; 34% of 2,000 active; shares compounds with sPLA2-III inh; inhibition, % at 12.2 µM; recombinant hGIII-sPLA2, BODIPY PC-A2 QFRET fluorescence;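 active = mean inhibition across triplicates above the hit cutoff set in the earlier primary screen, cut at about 19% in these data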
BODIPY interf – 535nm fluorescence optical interference, confirmation, artefact control for HGIII-sPLA2 inhibitor project, biochemical, QFRET; AID 743282, 2014; 8.5% of 2,000 active; inhibition, % at 12.2 µM; BODIPY FL product fluorescence interference; shares compounds with sPLA2-III inh;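 active = average inhibition above the solvent-only control mean plus 3 SD, cut at about 6% in these data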
BODIPY interf DR – 535nm fluorescence optical interference, dose response, artefact control for HGIII-sPLA2 inhibitor project, biochemical, QFRET | shares compounds with sPLA2-III inh | AID 743455, 2014 | 240 tested, under 10 active | BODIPY FL product fluorescence interference, cell-free | IC50, µM;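 active = IC50 at or below 10 µM; inactive = IC50 above 10 µM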
Large screens that a line does not name were inactive (follow-up assays come after a bar, where shown). Most compounds without a hit are left out; they make up all but 2% or so of the library.

COC(=O)[C@]12C[C@H](CC(=O)N3CCOCC3)C(=O)N(CCc3ccc(OC)c(OC)c3)C1=C[C@H](C(C)C)O[C@@H]2C1CC1	none (no result: NALP1 inh, A3A deaminase, APOBEC3G inh, Fh CTSL1 inh)
O=C1[C@H]2C[C@@]3(n4ccc5ccccc54)c4ccccc4N(S(=O)(=O)c4ccccc4)[C@H]3N2C(=O)CN1Cc1ccccc1	none (no result: NALP1 inh, A3A deaminase, APOBEC3G inh, Fh CTSL1 inh)
NC(=S)N/N=C1\CCSc2ccc(Cl)cc21	sPLA2-III inh 30, Fh CTSL1 inh 26 (no result: NALP1 inh) | hGIII sPLA2 conf inactive | BODIPY interf inactive
COc1cc(OC)c(C2C(C#N)=C(C)NC(C)=C2C#N)c(C(=O)O)c1	sPLA2-III inh 24 | hGIII sPLA2 conf inactive | BODIPY interf inactive
COc1ccc(C2SCC(C(=O)O)N2C(C)=O)cc1 (centres undefined)	none
C#CC[N+](C)(C)CCCCCCCCCCCC	sPLA2-III inh 22.8 | hGIII sPLA2 conf inactive | BODIPY interf inactive
Cc1ccc(CN2CCCCC(NC(=O)c3ccccc3C)C2=O)cc1 (centres undefined)	none (no result: NALP1 inh, A3A deaminase, APOBEC3G inh, Fh CTSL1 inh)
Cc1ccc(/C=C/c2ccc(=O)n(Cc3ccc(F)cc3)n2)cc1	none
CC1=CC(C)(C)NC(=S)N1c1ccc(Cl)cc1	sPLA2-III inh 20.2 (no result: NALP1 inh, A3A deaminase, APOBEC3G inh, Fh CTSL1 inh) | hGIII sPLA2 conf 20.7 | BODIPY interf inactive
O=C(Nc1ccc(Cl)cc1Cl)OC1CCC12CCC(c1ccccc1)CC2 (centres undefined)	none (no result: NALP1 inh, A3A deaminase, APOBEC3G inh, Fh CTSL1 inh)
COc1ccc2[nH]c3c(=O)n(CCc4ccccc4)cnc3c2c1	none
CC(C)CC(=O)N1CCN(c2ccc([N+](=O)[O-])cc2Cl)CC1	none
COc1cccc(OC)c1C(=O)NCCc1ccccc1	sPLA2-III inh 21 (no result: NALP1 inh) | hGIII sPLA2 conf inactive | BODIPY interf inactive
Clc1ccc(/C=N/NC2=Nc3cccc4cccc2c34)cc1	none
COc1ccccc1NC(=S)NNC(=O)c1cc(C)nn1C	sPLA2-III inh 19.3 | hGIII sPLA2 conf 21.6 | BODIPY interf inactive
N#Cc1ccc(C=NN2CCCCCC2)cc1	sPLA2-III inh 21 (no result: NALP1 inh, A3A deaminase, APOBEC3G inh, Fh CTSL1 inh) | hGIII sPLA2 conf 23 | BODIPY interf inactive
Fc1ccc(-n2c(-c3ccc4c(c3)OCO4)n[nH]c2=S)cc1Cl	sPLA2-III inh 22.5 | hGIII sPLA2 conf 33.5 | BODIPY interf inactive | BODIPY interf DR inactive
Cc1cccc(NC2=C(NC(=O)c3ccccc3)C(=O)c3ccccc3C2=O)c1	sPLA2-III inh 24 | hGIII sPLA2 conf 23 | BODIPY interf inactive
COCCCNC(=O)C(Cc1ccccc1)NS(=O)(=O)c1ccc2c(c1)c(=O)n(C)c(=O)n2C (centres undefined)	none
CC(=O)c1cc(-c2cnn(Cc3ccccc3)c2)c(=O)n2c1CCC2	none (no result: NALP1 inh, A3A deaminase, APOBEC3G inh, Fh CTSL1 inh)
O=[N+]([O-])c1ccc(NC2CCCC2)cc1	none
c1ccc(-c2csc(-c3ccc(-c4csnn4)cc3)n2)cc1	sPLA2-III inh 21 | hGIII sPLA2 conf inactive | BODIPY interf inactive
CCCNC(=S)Nc1ccc(CC(=O)OC)cc1	sPLA2-III inh 24 | hGIII sPLA2 conf inactive | BODIPY interf inactive
O=C(CSc1nc2ccccc2c(=O)n1-c1ccc(SC(F)F)cc1)Nc1ccc(N2CCOCC2)cc1	sPLA2-III inh 21 | hGIII sPLA2 conf inactive | BODIPY interf inactive
